Compounds with a hit are over-represented: about 1% of the library has one in this group of screens.
sdo1 growth: restores growth of sdo1-depleted yeast; S. cerevisiae sdo1-depleted JHY4D growth rescue, OD600 30 h; stronger effect = higher value; pdr5 snq2 efflux-pump mutant strain; z-score at 10 µM; hit rate 0.21% among 140,000; AID 817;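 active means z-score above 3 at both the 24 hr and the 30 hr optical density reads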;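 further: z-score against mean and SD of all compound wells on the same plate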
MRP reversal: compounds reversing MRP-mediated drug resistance; AID 602; hit rate 0.04% among 85,000; differential viability (reversal), % at 10 µM; H69AR cells + 2 uM doxorubicin, CellTiter-Glo, 72 h;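 active means viability drop by adding the cancer drug above about 55%, with treated viability meeting a 40% cutoff, limit read from the data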;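 further: viability without doxorubicin minus viability with 2 µM doxorubicin for each compound; larger differential means the compound sensitizes cells more to doxorubicin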
Phagocyt inh: macrophage phagocytosis inhibition; J774A.1 macrophage IgG-bead phagocytosis, imaging; inhibition, % at 5 µM; hit rate 0.07% among 110,000;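 active means inhibition above the mean of the plate negative controls plus 5 SD, cut at about 13% in these data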;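 further: phagocytic index as fraction of beads internalized from green versus red external bead signal; plate controls were DMSO negative control for no effect and cytochalasin-D positive control for full effect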
sEH activator: increases human soluble epoxide hydrolase activity | P34913 | purified human sEH enzymatic activity, activator screen | activation, % at 2 µM | hit rate 0.04% among 91,000 | AID 717; in the data active means activation above about 37%
Target sequence (P34913 whole entry, looked up): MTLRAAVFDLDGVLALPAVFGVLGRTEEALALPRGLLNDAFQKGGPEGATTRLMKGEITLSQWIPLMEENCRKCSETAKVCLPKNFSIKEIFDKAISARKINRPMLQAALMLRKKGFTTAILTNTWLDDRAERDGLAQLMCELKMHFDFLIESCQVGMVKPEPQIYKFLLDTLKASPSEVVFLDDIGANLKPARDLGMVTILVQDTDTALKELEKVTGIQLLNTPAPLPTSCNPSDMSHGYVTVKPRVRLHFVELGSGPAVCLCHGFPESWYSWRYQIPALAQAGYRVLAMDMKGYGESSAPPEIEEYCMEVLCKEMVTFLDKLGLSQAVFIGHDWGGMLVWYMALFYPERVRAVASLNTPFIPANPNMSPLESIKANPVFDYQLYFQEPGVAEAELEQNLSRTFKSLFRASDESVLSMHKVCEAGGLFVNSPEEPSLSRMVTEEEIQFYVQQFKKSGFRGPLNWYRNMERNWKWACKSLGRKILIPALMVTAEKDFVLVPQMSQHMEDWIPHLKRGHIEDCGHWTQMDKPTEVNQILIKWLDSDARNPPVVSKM
MRP-1 activ: activates MRP-1; H69AR cells + doxorubicin, viability rescue, CellTiter-Glo; viability increase, % at 10 µM; hit rate 0.61% among 140,000; AID 799;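 active means viability gain under doxorubicin at or above a set limit, the compound median plus 3 SD, cut at about 4.7% in these data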;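 further: MRP-1 overexpressing cells given doxorubicin 25 µM after compound pretreatment; 18-22 h compound pretreatment then 72 h with doxorubicin before readout; 0% = doxorubicin-only wells and 100% = vehicle-treated cells without doxorubicin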
sEH inh: inhibitors of human soluble epoxide hydrolase. P34913. recombinant human sEH enzymatic activity assay. inhibition, % at 2 µM. hit rate 0.34% among 91,000. AID 707; in the data active means inhibition above about 80%
* marks the source's active call; other numbers are inactive results; x = not tested or not shown; [ ] = remark or other dose.

SMILES	sdo1 growth	MRP reversal	Phagocyt inh	sEH activator	MRP-1 activ	sEH inh
FC(F)(F)c1cccc(CNc2ncccc2-c2nc3cc(Cl)ccc3o2)c1	-1.3	x	-3	7	5.2*	-7
CSc1nc(N)c2c(C)c(C)sc2n1	0.78	x	-4	x	-1	x
Cc1ccc(Cn2c(Sc3ncccn3)nc3c2c(=O)[nH]c(=O)n3C)cc1	0.8	25	-1	x	-1	x
CCc1ccc2[nH]c(=O)c(CN(Cc3ccco3)S(=O)(=O)c3ccc4c(c3)OCCO4)cc2c1	-0.7	-4	-1	39*	-4	-42
COc1ccc(NC(=O)CC2C(=O)N(c3ccc(OC)cc3)C(=O)N2CCc2cccs2)cc1 (stereo unspecified)	-0.49	x	1	x	4	x
S=C(N/N=C/c1ccc(Cl)cc1)N1CCOCC1	0.95	x	0	x	5.7*	x
Cc1ccc(OCc2cn3cccnc3n2)cc1	1.6	x	4	x	-1	x
CCn1c(COc2ccc(Cl)cc2)nnc1SCc1nc2ccccc2[nH]1	-1.7	-30	-3	-7	6.8*	6
CCOc1ccccc1CNC(=O)c1ccc(Sc2ccc(Cl)cc2)c(NC(C)=O)c1	-0.71	x	-1	x	0	x
Cc1ccc(N(CC(O)CON=C2c3ccccc3-c3ccccc32)S(C)(=O)=O)cc1 (stereo unspecified)	-1.4	-28	0	5	-3	-5
O=C(O)CCC(=O)OCC1CCCO1 (stereo unspecified)	1.1	2	-1	-7	-1	8
N#Cc1nc(COc2ccccc2)oc1N1CCOCC1	0.98	19	x	-6	1	7
CCCCCC(=O)Nc1ccc2oc(-c3cncc(Br)c3)nc2c1	-1.5	18	0	-82	-3	82*
Cc1ccc(OCC(=O)OCC(=O)c2c(N)n(C)c(=O)n(C)c2=O)cc1C	1.5	21	-1	-5	-1	4
C/C(=N\OC(=O)c1ccc(F)cc1)c1nccs1	-0.81	x	x	1	-1	-1
COc1cc(/C=C(\C#N)c2ccccn2)ccc1OCC(=O)Nc1cccc(C(F)(F)F)c1	0.38	x	0	x	-5	x
COc1cccc(/C=N/N2C(=O)CSC2=S)c1O	-0.82	x	-4	x	8.0*	x
COc1cc(C)ccc1N(CCCN1C(=O)c2cccc3cccc(c23)C1=O)C(=O)c1cccs1	0.08	x	-5	x	8.7*	x
Cc1cc(/C=C2\NC(=O)N(Cc3ccc(Cl)cc3)C2=O)c(C)n1C	-1.2	x	-9	x	6.2*	x
O=C(Nc1nnc(C2CC2)s1)c1ccncc1	1.4	21	x	-73	2	73
FC(F)(F)c1cccc(OCCN2CCN(Cc3ccccc3)CC2)c1	-1.6	x	4	x	-1	x
Nc1nc2n(n1)C(c1cccs1)CC(c1ccc(Br)cc1)N2 (stereo unspecified)	0.86	21	0	-4	5.8*	3
O=C(NC(=S)Nc1ccccc1)c1cc(-c2ccccc2)nc2ccccc12	-0.98	x	x	-15	-1	17
O=C(CCSc1ccc(Cl)cc1)NC12CC3CC(CC(C3)C1)C2	-1.1	x	-1	-80	-1	81*
O=C(CCSc1ccc(Cl)cc1)NC1CCCCC1	-0.99	x	x	-66	0	66
SMILES	sdo1 growth	MRP reversal	Phagocyt inh	sEH activator	MRP-1 activ	sEH inh
O=S(=O)(NCCO)c1cccc2cccnc12	1.7	1	50*[artifact]	-3	-2	1
O=C(Nc1ccccc1Oc1ccccc1)c1ccccc1F	-1.1	x	-2	x	-1	x
O=C(N/N=C/c1ccc(-c2ccc([N+](=O)[O-])cc2)o1)C(O)c1ccccc1 (stereo unspecified)	1.4	x	-11	x	5.5*	x
COC(=O)[C@@H](NC(=O)NCc1ccccc1Cl)C(C)C	0.22	16	-1	-89	0	89*
CCN(CC)CC#CCC(C)(c1ccccc1)c1ccccc1	-0.98	x	x	14	-2	-11
COc1cc(C2Nc3cccc4cccc(c34)N2)ccc1OC(C)=O	-0.54	x	-1	-5	-1	6
c1ccc(Cn2c(-c3ccco3)nc3nc4ccccc4nc32)cc1	-1.7	-3	-1	38*	-2	-40
O=C(Cn1c(=O)oc2cc(S(=O)(=O)N3CCCCCC3)ccc21)NC1CCCCC1	1.6	11	0	-35	-3	38

Compound activity as filed in PubChem BioAssay.
